# Screening data from PubChem.
# This is a sample that favours compounds with a hit; in the whole collection about 3% have one here.
# Peg3 prom inh-1 – inhibitors of Peg3 promoter. HeLa PEG-Prom luciferase reporter, luminescence, overnight. inhibition, % at 20 µM. 1.7% of 360,000 active. AID 588405;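 active means inhibition of at least 50% at 20 µM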
# Shn3 inh set2 – reduces Shn3 3'UTR luciferase signal in osteoblasts. Clone20 osteoblast Shn3 3'UTR firefly luciferase, 24 h. inhibition, % at 12.5 µM. 0.52% of 360,000 active. AID 588674;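 active means mean inhibition of at least 75% with every replicate also reaching 75%; inconclusive means mean inhibition at least 75% but some replicate below; inactive means mean inhibition below 75%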;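 further: 0% = median of neutral control wells and 100% = pilot-screen positive control compound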
# ABHD5 PLIN5 PPI – ABHD5-PLIN5 protein interaction inhibition; Q00G26+Q8WTS1; Split G. princeps luciferase complementation, luminescence, 4 h; inhibition, % at 4 µM; 0.78% of 360,000 active; AID 602281;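 active means inhibition above the mean inhibition across every tested compound plus 3 SD, cut at about 22% in these data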;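 further: 0% = DMSO only wells and the 100% control is not disclosed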
# Target sequence (Q00G26 whole entry, looked up): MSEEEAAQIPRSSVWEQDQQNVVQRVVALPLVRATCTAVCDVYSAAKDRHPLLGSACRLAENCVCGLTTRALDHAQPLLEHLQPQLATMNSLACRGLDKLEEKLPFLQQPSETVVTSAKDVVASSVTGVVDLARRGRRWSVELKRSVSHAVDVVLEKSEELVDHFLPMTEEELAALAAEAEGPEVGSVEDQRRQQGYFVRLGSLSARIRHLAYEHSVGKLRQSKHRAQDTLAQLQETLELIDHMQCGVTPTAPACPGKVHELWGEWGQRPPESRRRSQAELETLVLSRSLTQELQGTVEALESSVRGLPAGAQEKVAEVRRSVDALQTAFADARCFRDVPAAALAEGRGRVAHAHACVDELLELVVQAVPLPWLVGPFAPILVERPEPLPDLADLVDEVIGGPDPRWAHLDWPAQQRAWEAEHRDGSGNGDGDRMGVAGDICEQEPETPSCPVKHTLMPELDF
# Target sequence (Q8WTS1 whole entry, looked up): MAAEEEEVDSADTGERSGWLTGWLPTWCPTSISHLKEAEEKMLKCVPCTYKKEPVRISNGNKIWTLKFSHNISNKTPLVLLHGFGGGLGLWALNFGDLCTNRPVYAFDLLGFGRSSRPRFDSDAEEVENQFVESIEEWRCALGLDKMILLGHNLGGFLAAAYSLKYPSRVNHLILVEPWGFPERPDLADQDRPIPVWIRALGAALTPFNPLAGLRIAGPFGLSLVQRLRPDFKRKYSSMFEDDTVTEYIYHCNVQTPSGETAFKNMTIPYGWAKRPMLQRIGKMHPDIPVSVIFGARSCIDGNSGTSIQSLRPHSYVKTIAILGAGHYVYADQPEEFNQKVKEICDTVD
# MITF TRPM1 inh – inhibitors of MITF-driven TRPM1 promoter in melanoma cells | 0.83% of 330,000 active | SK-MEL-5 TRPM1 promoter luciferase, 24 h | AID 488899 | inhibition, % at 12.5 µM;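 active means mean inhibition across replicates of 60% or more, whatever share of single replicates reaches that level; inconclusive means some that reach 60%, reason not given; inactive means mean inhibition across replicates below 60%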
# EWS-Fli inh – EWS/Fli transcriptional activity inhibition | A673 NR0B1-luciferase reporter, viability-normalised | inhibition, % at 12.6 µM | 0.67% of 350,000 active | AID 651661;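 active means mean inhibition of at least 50% after viability correction, with every replicate also passing that limit; inconclusive means mean reaches 50% but only one of two replicates passes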;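 further: firefly luciferase signal divided by Alamar Blue viability fluorescence both relative to DMSO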
# PAX8 reporter – inhibitors of PAX8 transcriptional activity in RMG-I cells; AID 652154; 1.2% of 360,000 active; inhibition, % at 12.6 µM; RMG-I TPO-luciferase reporter, SteadyGlo, 24 h;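 active means mean replicate inhibition at least 60% with every replicate also reaching 60%; inconclusive means only one of the two criteria is met; inactive means mean below 60% and not all replicates reaching 60%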;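 further: luciferase light reporting Pax8 driven TPO promoter activity; plate controls were median of neutral control wells for no effect and mitoxantrone controls for full effect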
# Peg3 prom inh-2 – confirmation of Peg3 promoter inhibitors | inhibition, % at 20 µM | 84% of 1,300 active | HeLa PEG-Prom luciferase reporter, luminescence, overnight | shares compounds with Peg3 prom inh-1;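 active means at 20 µM dose, 40% or more inhibition averaged across four replicates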
# An asterisk follows results filed as active; ? = inconclusive; · = no result shown.
SMILES,Peg3 prom inh-1,Shn3 inh set2,ABHD5 PLIN5 PPI,MITF TRPM1 inh,EWS-Fli inh,PAX8 reporter,Peg3 prom inh-2
CCN(CC)S(=O)(=O)c1ccc(C)c(NC(=O)CNc2cccc(S(=O)(=O)N3CCOCC3)c2)c1,17,4,3,5,2,2,·
C[C@H]1CN([C@@H](C)CO)C(=O)c2cc(NC(=O)C3CCCCC3)ccc2O[C@H]1CN(C)Cc1ccncc1,·,·,·,·,2,-14,·
COc1ccc(-c2cnc3c(c2)C(=O)N([C@H](C)CO)C[C@H](C)[C@@H](CN(C)C(=O)Cc2ccccn2)O3)cc1,·,·,·,·,-12,·,·
CC(C)N(C(C)C)S(=O)(=O)c1ccc(Cl)nc1,-1,6,-3,21,-2,-10,·
O=C(COc1ccc2c(c1)CCC2)Nc1ccccn1,75*,25,-1,51,-48,-163,67*
CCC(=O)N1C[C@H](C)[C@@H](OC)CN(C)C(=O)c2cc(NC(=O)c3cc(C)on3)ccc2OC[C@@H]1C,·,·,·,·,-3,·,·
Cc1cccc(N2CCN(C(=O)C3CCN(c4ncnc5c4nc4n5CCCCC4)CC3)CC2)c1C,52*,68,-3,50,·,44,58*
CC(C)(C)NC(=O)C(c1ccccc1)n1c(=O)c(-c2cc3ccccc3[nH]2)nc2ccccc21 (stereo not given),·,·,-7,·,6,10,·
CC12CCC(=O)N1C(C(=O)Nc1cccc(S(=O)(=O)N3CCCCCC3)c1)CS2 (stereo not given),12,3,1,-3,6,5,·
Cc1csc(NC(=O)c2cn3ccccc3n2)n1,69*,65,-1,54,73*,78*,65*
CCS(=O)(=O)CCSc1nc2ccccc2s1,3,-24,-6,-18,·,·,·
Cc1ccc(F)cc1-c1cc2nc(NCCCN(C)C)n(C)c(=O)c2s1,70*,-23,13,·,3,-6,48*
CC(C)N1CCc2c(sc(NC(=O)c3cc4cc([N+](=O)[O-])ccc4s3)c2C(N)=O)C1,97*,24,0,·,?,1,98*
CNC[C@@H]1Oc2cc(-c3ccc(C(=O)N(C)C)cc3)ccc2S(=O)(=O)N([C@H](C)CO)C[C@H]1C,·,·,·,·,6,·,·
O=C1c2cccc3cc([N+](=O)[O-])cc(c23)C(=O)N1CCN1CCCC1,112*,94*,4,84*,69*,90*,99*
S=C(NCc1ccccc1)Nc1cccc2cnccc12,30,75,-6,7,·,21,·
CO[C@@H]1CN(C)C(=O)c2cc(NS(C)(=O)=O)ccc2OC[C@@H](C)N(CC2CC2)C[C@H]1C,·,·,·,·,-6,5,·
CCC(=O)NC(c1ccc(OC)c(OC)c1)c1cc(Cl)c2cccnc2c1O (stereo not given),55*,?,-9,40,20,56,63*
Cc1ccc(S(=O)(=O)N2C[C@H]3n4c(=O)ccc(=O)n4C[C@H](OC(=O)NCc4ccccc4)[C@@]3(O)C2)cc1,-11,-20,19,·,-11,24,·
Cc1nn(C)c(C)c1NC(=O)CSc1nc(Cc2ccccc2)nc2c1cnn2-c1ccccc1,96*,15,0,-7,·,·,1
C/C(=N\N=C(N)N)c1ccc(Cl)cc1Cl,71*,23,6,-9,19,1,73*
CC(C)(C)OC(=O)NCCCCCNC(=O)c1[nH]cnc1C(=O)N[C@@H](Cc1ccccc1)C(=O)OC(C)(C)C,51*,0,3,-6,·,·,40
Cc1nc2cc(-c3ccccc3)sc2c(=O)n1N,90*,73,4,90*,76*,76*,79*
Cc1ccc(-c2ccccc2[C@@H]2C[C@H]3CN(C)C(=O)[C@]34CCCN24)o1,7,9,3,4,7,-7,·
CS(=O)(=O)c1ccc(-c2cn3cc(C(=O)O)ccc3n2)cc1,65*,8,3,39,1,7,44*
O=C(CNCCC1=CCCCC1)Nc1ccc(N2CCCCCC2)cc1,86*,61,4,2,·,2,99*
